Screening results: PubChem BioAssay, National Center for Advancing Translational Sciences (NCATS)
DRV1 agonist: activates human resolvin D1 receptor GPR32 | O75388 | CHO-K1 GPR32 beta-arrestin PathHunter luminescence, 90 min; zero percent set by DMSO-only wells | activation, % at 76.9 µM | 2.5% of 48,000 active | AID 1346428;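 active = activation of at least 60% and not above a set upper limit, about 1 call in 100 departs from these limits; inconclusive = activation of 40% to 60%, or above that upper limit; inactive = activation under 40%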; note: 0% is about no effect
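Beta-arrestin recruitment read-out: luminescence from complemented beta-Gal in CHO-K1 GPR32 PathHunter cells, measured 1 h after detection reagent at ambient temperature following 90 min compound exposure at 37 °C; DMSO served as basal (EC0) control.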
HTT prom inh: HTT promoter inhibition. Potency, µM (series often up to 57.5 µM), without a hit: at the highest dose activity change, negative = inhibition, usual class: inhibitors. HEK293 HTT promoter firefly luciferase reporter, 24 h. 0.93% of 48,000 active; note: potency is the fitted concentration of half-maximal effect; nearly all actives have a fitted effect of over 50% in size
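Firefly luciferase signal from promoter-reporter HEK293 cells was scaled between vehicle (0%) and zero RLU (-100%). Compounds were tested at final concentrations of up to 57.5 uM over 24 h at 37 degrees C. PTC124 at 50 uM final served as control inhibitor.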
HTT-AS promoter: activators of huntingtin-antisense promoter activity; HEK293 HTT-AS promoter firefly luciferase reporter, 24 h; response scale: percent change from vehicle, -100% = no light; Potency, µM (top dose mostly 57.5 µM), inactives show top-dose activity change, positive = activation, actives largely listed as activators; 0.24% of 48,000 active; note: potency is the fitted concentration of half-maximal effect; nearly all actives have a fitted effect of over 55% in size
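Firefly luciferase readout (Dual-Glo, 10 min RT) after 24 h, 37 °C compound exposure (final up to 57.5 uM) of HEK293 reporter cells cultured 24 h beforehand; PTC124 at 50 uM final as control inhibitor; activity scaled vehicle 0%, zero RLU -100%.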
FH mod: Identification of activators of human fumarate hydratase by quantitative high-throughput screening; AID 1347055, 2019; FH coupled MDH/diaphorase resazurin fluorescence, 15 min; Fumarate hydratase, mitochondrial (Homo sapiens), P07954; 0.22% of 54,000 active; Potency, µM (titrated, usually from 79.9 µM), without a hit: at the top dose activity change, negative = inhibition, usual class: inhibitors; note: potency is the fitted concentration of half-maximal effect; % is set by controls: 0 for no effect and ±100 for the full control effect; the screen sought activators but most active calls are inhibition curves; nearly all actives have a fitted effect of over 45% in size
Target sequence (P07954 whole entry, looked up): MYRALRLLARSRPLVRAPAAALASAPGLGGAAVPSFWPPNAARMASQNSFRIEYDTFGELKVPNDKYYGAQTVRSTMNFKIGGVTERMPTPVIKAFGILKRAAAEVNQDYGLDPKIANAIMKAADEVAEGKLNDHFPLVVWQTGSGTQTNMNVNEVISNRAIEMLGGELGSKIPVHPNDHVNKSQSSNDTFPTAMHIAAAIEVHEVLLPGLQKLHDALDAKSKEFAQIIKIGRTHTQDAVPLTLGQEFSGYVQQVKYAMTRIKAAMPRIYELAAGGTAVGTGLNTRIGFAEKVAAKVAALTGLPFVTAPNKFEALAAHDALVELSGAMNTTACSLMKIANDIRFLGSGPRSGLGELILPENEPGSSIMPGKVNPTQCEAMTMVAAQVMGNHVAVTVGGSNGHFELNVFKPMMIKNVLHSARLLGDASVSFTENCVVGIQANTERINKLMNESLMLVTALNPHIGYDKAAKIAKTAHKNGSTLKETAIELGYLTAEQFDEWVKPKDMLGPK
NTMT1 inhibitor: inhibitors of human N-terminal methyltransferase NTMT1; Q9BV86; 2.5% of 59,000 active; NTMT1 MTase-Glo SAH luminescence, purified enzyme; Potency, µM (titrated, usually from 114 µM), without a hit: at the highest dose activity change, negative = inhibition, most hits filed as inhibitors; AID 1645870;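 note: potency is the fitted concentration of half-maximal effect; plate controls were DMSO vehicle for no effect and no enzyme for full effect; nearly all actives have a fitted effect of over 65% in size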
Numbers without * were called inactive; [ ] = dose if it differs, or a comment. Sampled rows, rich in hits. Any-hit rate of the full collection: about 4.7%. Unless noted, calls come from the whole dose curve; as a rule, active = well fitted curve in the direction sought with a large enough effect; inconclusive = small, poorly fitted or top-dose-only effect, or another doubt; inactive = no such curve, though single readings can be large; an effect the other way counts as inactive or inconclusive.

Results for CC(=O)c1cccc(NC(=O)Cn2c(=O)oc3cc(S(=O)(=O)NCc4ccccc4)ccc32)c1 ?
DRV1 agonist: -3; HTT prom inh: -24%; HTT-AS promoter: -15%; FH mod: -14%; NTMT1 inhibitor: -17%

What do the screens show for `CCOc1ccccc1CNCCCSc1nnnn1C`?
DRV1 agonist: 5; HTT prom inh: -8%; HTT-AS promoter: -5%; FH mod: 9%; NTMT1 inhibitor: -22%

How did CNC(=O)c1ccc(NC(=O)c2nsc3ccccc23)cc1 do in these assays?
DRV1 agonist: -7; HTT prom inh: inconclusive; HTT-AS promoter: -60%; FH mod: -8%; NTMT1 inhibitor: 40µM*

How did O=C(Nc1ccc(C(=O)N2CCCCC2)cc1)c1nsc2ccccc12 do in these assays?
DRV1 agonist: 11; HTT prom inh: -12%; HTT-AS promoter: inconclusive; FH mod: -18%; NTMT1 inhibitor: 14µM*

How did COc1cccc(CNS(=O)(=O)c2ccc3[nH]c4c(c3c2)CCCCC4)c1 do in these assays?
DRV1 agonist: 65*; HTT prom inh: inconclusive; HTT-AS promoter: -30%; FH mod: inconclusive; NTMT1 inhibitor: inconclusive

How did Cc1[nH]c(C=C2C(=O)Nc3ccc(S(=O)(=O)Cc4c(Cl)cccc4Cl)cc32)c(C)c1C(=O)N1CCC[C@H]1CN1CCCC1 do in these assays?
HTT prom inh: -2%; HTT-AS promoter: -4%; FH mod: 2%[53.3 µM]; NTMT1 inhibitor: 6.8µM*

Results for CCn1c(=O)cc(OCC(=O)NCc2ccc(F)cc2Cl)c2ccccc21 ?
DRV1 agonist: 7; HTT prom inh: -9%; HTT-AS promoter: 7%[11.5 µM]; FH mod: -33%; NTMT1 inhibitor: -4%

How did O=C(Cn1c(=O)n(-c2ccccc2Cl)c(=O)c2sc3ccccc3c21)NC1CCCC1 do in these assays?
DRV1 agonist: -9; HTT prom inh: -18%; HTT-AS promoter: -14%; FH mod: -1%; NTMT1 inhibitor: 2%

Results for CCCS(=O)(=O)c1c(S(=O)(=O)CCC)c2cc(C(C)(C)C)ccn2c1C(=O)c1ccc(OC)c(OC)c1 ?
DRV1 agonist: -23; HTT prom inh: -22%; HTT-AS promoter: -21%; FH mod: -8%; NTMT1 inhibitor: -21%

Results for CCOc1ccc(CCNC(C)=O)cc1OCC ?
NTMT1 inhibitor: 50µM*

How did CS(=O)(=O)N(CC(=O)NCC1CC1)c1cc(C(F)(F)F)ccc1Cl do in these assays?
FH mod: -1%; NTMT1 inhibitor: 22%[57.5 µM]

How did COc1ccc(NS(=O)(=O)c2ccc3[nH]c4c(c3c2)CCCC4)cc1OC do in these assays?
DRV1 agonist: 14; HTT prom inh: 20µM*; HTT-AS promoter: -47%; FH mod: inconclusive; NTMT1 inhibitor: -17%

How did Cc1ccccc1-c1nc(CS(=O)(=O)CC(=O)NCCc2ccccc2)c(C)o1 do in these assays?
DRV1 agonist: 0; HTT prom inh: -15%; HTT-AS promoter: -29%; FH mod: -8%; NTMT1 inhibitor: -9%

Results for Cc1nc2ccc(-n3ncc(C(=O)c4cc5ccccc5[nH]4)c3N)cc2[nH]1 ?
FH mod: -10%; NTMT1 inhibitor: -7%

How did COc1ccc(NC(=O)N2CCN3CCCCC3C2)cc1OC (centres undefined) do in these assays?
DRV1 agonist: -2; HTT prom inh: -5%; HTT-AS promoter: -2%; FH mod: -16%; NTMT1 inhibitor: -6%

Results for CCc1ccccc1NC(=O)c1ccc(Cn2nc(N3CCN(c4ccccc4)CC3)ccc2=O)o1 ?
DRV1 agonist: 63*; HTT prom inh: inconclusive; HTT-AS promoter: -42%; FH mod: -25%; NTMT1 inhibitor: -22%

How did C#Cc1cccc(Nc2ncnc3cc(OCCOC)c(OCCO)cc23)c1 do in these assays?
HTT prom inh: inconclusive; HTT-AS promoter: -36%; FH mod: 3%[53.3 µM]; NTMT1 inhibitor: 35µM*

Results for CCC(=O)N1c2ccc(S(=O)(=O)NCc3cccc(OC)c3)cc2CC1C (centres undefined) ?
DRV1 agonist: 45; HTT prom inh: inconclusive; HTT-AS promoter: -23%; FH mod: -9%; NTMT1 inhibitor: 1%

Results for Cc1cc(-c2nnc3n2CCCCC3)c(C)n1-c1ccccn1 ?
NTMT1 inhibitor: -14%

What do the screens show for `CCc1ccc(NC(=O)c2cc(CN3CCOCC3)on2)cc1`?
DRV1 agonist: 20; HTT prom inh: 29%; HTT-AS promoter: 25%; FH mod: -6%; NTMT1 inhibitor: 2%

What do the screens show for `CC(C)Cn1cc(NC(=O)N2CCN(c3cccc(C(F)(F)F)c3)CC2)c2ccccc2c1=O`?
DRV1 agonist: -34; HTT prom inh: inconclusive; HTT-AS promoter: -25%; FH mod: -1%; NTMT1 inhibitor: 5%

How did CC(=O)N1c2ccccc2CC1C(=O)N1CCN(c2cccc(C)c2C)CC1 (centres undefined) do in these assays?
DRV1 agonist: 116*; HTT prom inh: -21%; HTT-AS promoter: -16%; FH mod: -8%; NTMT1 inhibitor: -1%

How did CCCc1cc(C)n(C)c(=O)c1CN(C)C(=O)c1cc(-c2ccc(N3CCN(C(C)C)CC3)nc2)cc2c1cnn2C(C)C do in these assays?
FH mod: 7%; NTMT1 inhibitor: -3%[57.5 µM]

How did CCO[C@H](Cc1ccc(OCCc2ccc(OS(C)(=O)=O)cc2)cc1)C(=O)O do in these assays?
DRV1 agonist: 76*; HTT prom inh: 12%; HTT-AS promoter: 1%; FH mod: -8%[53.3 µM]; NTMT1 inhibitor: -16%[57.5 µM]

How did COc1cccc(Cn2c(Oc3cc(C)cc(C)c3)nc3c2c(=O)n(C)c(=O)n3C)c1 do in these assays?
DRV1 agonist: -13; HTT prom inh: -14%; HTT-AS promoter: -16%; FH mod: -14%; NTMT1 inhibitor: 3%

What do the screens show for `Cn1ncc(-c2nnc(-c3ccccc3)n2CCCn2ccnc2)c1N`?
NTMT1 inhibitor: 19%

How did CN1CCN(C(=O)Cn2c(-c3cccs3)cc3ccccc32)CC1 do in these assays?
DRV1 agonist: -2; HTT prom inh: -13%; HTT-AS promoter: -12%; FH mod: 3%; NTMT1 inhibitor: -10%

Results for Cc1c(C)n(Cc2ccccc2)c2ccc(C(=O)OCCN(C)C)cc12 ?
DRV1 agonist: 5; HTT prom inh: -8%; HTT-AS promoter: -3%; FH mod: -8%[53.3 µM]; NTMT1 inhibitor: 5.6µM*
